RORg inh – qHTS for inhibitors of ROR gamma transcriptional activity; Nuclear receptor ROR-gamma (Mus musculus), P51450; Drosophila S2 Gal4-RORgamma UAS-luciferase reporter, 20 h; Potency, µM (doses to about 53.6 µM), without a hit: at the top dose activity change, negative = inhibition, actives largely listed as inhibitors; 310,000 tested, 5.4% active; AID 2551, 2010; note: nearly all actives have a fitted effect of over 60% in size
Target sequence (P51450 whole entry, looked up, the tested form may be a part): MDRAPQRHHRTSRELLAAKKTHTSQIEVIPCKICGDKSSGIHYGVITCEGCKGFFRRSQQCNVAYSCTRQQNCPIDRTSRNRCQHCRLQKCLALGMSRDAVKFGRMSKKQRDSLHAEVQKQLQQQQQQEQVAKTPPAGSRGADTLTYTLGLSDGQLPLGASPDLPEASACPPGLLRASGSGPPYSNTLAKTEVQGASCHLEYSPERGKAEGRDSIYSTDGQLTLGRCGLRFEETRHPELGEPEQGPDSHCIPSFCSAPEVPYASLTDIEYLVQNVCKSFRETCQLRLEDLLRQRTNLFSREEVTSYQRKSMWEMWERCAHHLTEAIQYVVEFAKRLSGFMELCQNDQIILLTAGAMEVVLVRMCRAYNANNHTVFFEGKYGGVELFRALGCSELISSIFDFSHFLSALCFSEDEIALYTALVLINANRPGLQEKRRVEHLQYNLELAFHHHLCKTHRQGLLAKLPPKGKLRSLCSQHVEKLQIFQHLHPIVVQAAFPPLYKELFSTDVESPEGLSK
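Luciferase reporter read in Schneider cells carrying Gal4-RORγ (mouse) and UAS-Photinus luciferase; cells given compound 1 h before 700 uM copper sulfate induction, then incubated 20 h at ambient temperature.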
VP16 counter – VP16 counterscreen qHTS for inhibitors of ROR gamma transcriptional activity; Drosophila S2 Gal4-VP16 UAS-luciferase, luminescence, 20 h; Potency, µM (highest dose often 53.6 µM), without a hit: at the highest dose activity, negative = inhibition, actives largely listed as inhibitors; 310,000 tested, 3.5% active; AID 2546, 2010;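 note: Gal4-VP16 expression switched on by copper sulfate through the metallothionein promoter; nearly all actives have a fitted effect of over 50% in size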
Tau ThT inhib – qHTS for Inhibitors of Tau Fibril Formation, Thioflavin T Binding | Microtubule-associated protein tau (Homo sapiens), P10636 | recombinant tau K18 P301L, heparin-induced fibrillization, ThT fluorescence | Potency, µM (doses to about 57.4 µM), for the others: at the top dose activity, negative = inhibition, most hits filed as inhibitors | 270,000 tested, 2.1% active; note: nearly all actives have a fitted effect of over 55% in size
Target sequence (P10636 561-689 P618L limits assumed): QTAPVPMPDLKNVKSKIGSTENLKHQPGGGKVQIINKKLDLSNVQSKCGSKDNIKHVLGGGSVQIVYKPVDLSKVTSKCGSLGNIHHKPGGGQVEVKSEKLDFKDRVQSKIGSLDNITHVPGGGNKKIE
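Aggregation was driven by heparin (20 uM final) acting on recombinant tau […] bearing P301L in 100 mM sodium acetate pH 7; fibrils were detected with Thioflavin T.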
Tau fluor cs – Counterscreen qHTS for Inhibitors of Tau Fibril Formation, Fluorescence Polarization; 280,000 tested, 0.93% active; Potency, µM (series often up to 57.7 µM), for inactives: at the highest dose activity change, negative = decrease; tau K18 P301L Alexa594 fluorescence, heparin fibrillization; note: nearly all actives have a fitted effect of over 55% in size
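Human tau K18 P301L (15 uM unlabeled, 0.24 uM Alexa 594-labeled) in 100 mM sodium acetate pH 7 with 20 uM heparin, 6 hr at 37 C. ThT 30 uM added, 1 hr ambient; Alexa 594 FP and total fluorescence read at 555/632 nm.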
Tau FP inhib – qHTS for Inhibitors of Tau Fibril Formation, Fluorescence Polarization; AID 1468, 2008; Potency, µM (titrated, usually from 57.7 µM), without a hit: at the highest dose activity, negative = inhibition, usual class: inhibitors; K18 P301L tau heparin fibrillization, Alexa594 FP, 6 h; 280,000 tested, 0.39% active; note: nearly all actives have a fitted effect of over 55% in size
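K18 P301L tau (15 uM unlabeled/0.24 uM Alexa 594-labeled, final) + compound + heparin 20 uM final; 100 mM NaOAc pH 7; 6 hr 37 C; ThT 30 uM final added, 1 hr RT; FP ex 555/em 632 nm.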
* = called active by the depositor; u = inconclusive; x = not tested or not shown; [ ] = remark or other dose. This is a sample that favours compounds with a hit; in the whole collection about 7.3% have one here. Calls come from the whole dose curve; as a rule, active = well fitted curve in the direction sought with a large enough effect; inconclusive = small, poorly fitted or top-dose-only effect, or another doubt; inactive = no such curve, though single readings can be large; an effect the other way counts as inactive or inconclusive. % is set by controls: 0 for no effect and ±100 for the full control effect; potency is the fitted concentration of half-maximal effect.

SMILES | RORg inh | VP16 counter | Tau ThT inhib | Tau fluor cs | Tau FP inhib
COC(=O)N/N=C/c1cc(N=Nc2ccccc2)ccc1O | 1.1µM* | u | 1.1µM* | u | 2%
Cc1cc(/C=N/NC(=O)c2ccncc2)c(C)n1-c1ccccc1 | 10µM* | u | -16% | -11% | -1%
Cc1c(Br)c(O)c(Br)c(O)c1/C=N/n1c(-c2ccccc2)n[nH]c1=S | 7% | 3% | x | x | x
CSc1ccc(NC(=O)Nc2cccn(Cc3ccccc3F)c2=O)cc1 | 2% | -9% | -1% | 7% | -3%[2.34 µM]
COc1cccc(-c2coc3cc4oc(=O)c(CCC(=O)O)c(C)c4cc23)c1 | -9% | 13µM* | x | x | x
COc1ccc(C(=O)NCC(=O)Nc2ccc(-c3ccccc3)cc2)cc1 | 5% | 2% | x | x | x
COc1ccc(C(=O)/C=C/Nc2ccc([N+](=O)[O-])cc2C)cc1OC | -4% | -19% | 1.6µM* | u | u
COC(=O)c1cc2oc(C)cc2n1CC(=O)Nc1cc(Cl)ccc1OC | x | x | -1% | -16% | -4%
OCC(O)C(O)C(O)C(O)C1NCCS1 (configuration not stated) | -3% | -13% | 20µM* | -15% | u
Cc1cc(C)c2c(=O)n(CC(=O)NC3CCCC3)sc2n1 | u | u | 13µM* | -24% | 14µM*
N/N=C(/Cc1nc2ccccc2[nH]1)c1ccc([N+](=O)[O-])cc1 | 14µM* | u | 5µM* | -30% | -3%
Cn1c(=O)c(-c2cccs2)nc2cncnc21 | -3% | 0% | x | x | x
O=C1C(C=Nc2ccccc2O)=C(O)c2ccccc21 | 4µM* | 7.1µM* | u | -29% | -2%
O=C(NC(=S)N1CCCCCC1)c1ccccc1Cl | 0.79µM* | 1µM* | -2% | -4% | 0%
N#Cc1ccc(-c2cccnc2)nc1SCC(=O)Nc1sc2c(c1C#N)CCC2 | 13µM* | u | u | -26% | -9%
COc1ccccc1NC(=O)c1cc2ccccc2o/c1=N\O | u | -26% | u | -11% | 6%
O=C(CC1SC(=Nc2ccccc2)N(CCc2c[nH]c3ccccc23)C1=O)Nc1ccccc1F (configuration not stated) | 11%[10 µM] | 3% | -15% | 13µM*[quencher] | -6%
OCC#CCSc1nnc(-c2ccc(Br)cc2)o1 | u | u | u | -12% | -1%
CCOC(=O)Cc1cc(=O)n2[nH]cc(-c3ccc(Cl)cc3)c2n1 | 11µM* | u | u | u | 4%
O=C(CN1C(=O)CCC1=O)Nc1nc(-c2ccccn2)cs1 | -18% | -14% | -5% | -2% | -1%
Cc1ccc(NC(=O)c2nc[nH]c2C(=O)N2CCC(C)CC2)cc1 | 8.9µM* | u | -1% | -11% | -10%
Cn1cc([C@@H]2C[C@H]3CN(Cc4cccc(Cl)c4)C(=O)[C@]34CCCN24)c(-c2ccccc2)n1 | u | 4µM* | 3% | 3%[2.34 µM] | 9%
Cc1cc(C)c2nc(NC(=O)c3ccc(OCC4CCCO4)cc3)sc2c1 (configuration not stated) | 1µM* | -17% | -13% | 7% | 2%
CC(C)(C)OC(=O)NCCc1nnc(SCc2ccccc2Cl)o1 | 43% | 26% | -8% | -7% | 7%
Cc1cccn2c(=O)c3cc(C(=O)NCc4cccnc4)c(=N)n(CC4CCCO4)c3nc12 (configuration not stated) | -3% | -20% | x | x | x
SMILES | RORg inh | VP16 counter | Tau ThT inhib | Tau fluor cs | Tau FP inhib
O=C(NC(=S)Nc1ccc(NC(=O)c2ccccc2)cc1)c1ccc(F)cc1 | -39% | -3% | x | x | x
S=c1[nH]nc(-c2ccc3ccccc3n2)n1Cc1ccccc1 | 2.2µM* | 5.6µM* | -3% | -11% | -8%
Cc1ccc(C)c(N2CCN(S(=O)(=O)c3cc(Br)cc4c3N(C(=O)C3CC3)CC4)CC2)c1 | x | x | -12% | -20% | -4%
O=C(CSc1nc2ccccc2s1)NNC(=S)Nc1ccccc1 | 1µM* | 4.5µM* | 6% | 7% | 1%
COc1ccc(C/C(N)=N/OC(=O)c2ccc(Cl)cc2)cc1 | 24% | -13% | -12% | -11% | -6%
COc1cccc(N=Nc2c(=O)[nH]n3c(=O)cc(C)[nH]c23)c1 | 5% | 1% | 16µM* | -20% | 6%
O=C(Nc1nc(-c2cccs2)c(-c2ccccc2)s1)c1ccco1 | u | 7.9µM* | -20% | u | u
CC(C)CNC(=O)N1[C@H](c2cccs2)[C@@H](C)C(=O)[C@@H](C)[C@@H]1c1cccs1 | x | x | 0% | -2% | -3%
Cn1cc(CNCc2cn[nH]c2-c2ccc(F)cc2)c(-c2ccc3c(c2)OCCO3)n1 | 12% | 0% | -7% | -8% | -6%
Cc1ccc(C2=NC3(CCCCCC3)NC2=S)cc1 | 1.4µM* | 2.2µM* | 2% | 4% | 0%
CCCCCCCCCC(=O)NO | 27% | -10% | x | x | x
COc1ccc(NC(=O)c2cc3c(s2)-c2c(C)cccc2OC3)cc1Cl | x | x | u | -29% | u
CC(=O)c1cccc(NC(=S)NCc2ccccc2)c1 | u | 12% | x | x | x
CCn1c(SCC(=O)N/N=C/C=C/c2ccco2)nc2ccccc21 | u | 16µM* | u | -12% | u
O=C(NCC1CCCO1)C(=O)N/N=C/c1cc(Cl)ccc1O (configuration not stated) | 13µM* | u | -6% | 2% | -8%
COc1cc(NC(=O)c2cc3cc4ccc(OC)c(Cl)c4nc3s2)cc(OC)c1 | x | x | u | -10% | 1%
CC1=NN(c2ccc(C)cc2)C(=O)/C1=C\C=C\c1ccccc1 | u | u | 7.1µM* | 7.9µM*[quencher] | u
CCOC(=O)N1CCC(NC(=O)CN(c2ccc(C(C)C)cc2)S(=O)(=O)c2c(C)nn(C)c2C)CC1 | 15% | -3% | x | x | x
C=C1CC2C(=O)N(Cc3ccccc3)C(C(=O)O)C1N2C(=O)OC(C)(C)C (configuration not stated) | 2% | 5% | x | x | x
Cc1cc2[nH]c(=O)c3ccccc3n2n1 | -19% | -1% | -6% | 0% | 3%
O=[N+]([O-])c1ccccc1/C=N/N1CCN(c2ccc(Cl)cc2)CC1 | 35% | -1% | 11µM* | u | 5%
O=[N+]([O-])c1ccc(O)c(-c2cc(C(F)(F)F)nc(-c3ccccc3)n2)c1 | 1.1µM* | 2.8µM* | x | x | x
CCOc1ccc(C(=O)Nc2c(C(=O)c3ccccc3)oc3ccccc23)cc1 | x | x | -2% | -22% | -10%
Cc1ccccc1N1CC(c2nc3ccccc3n2Cc2ccc(Br)cc2)CC1=O (configuration not stated) | x | x | -8% | -7% | 0%
CN(C)CCOC(=O)C12CC3CC(C1)CC(C(=O)OCCN(C)C)(C3)C2 | -2% | -3% | 0% | 0% | 1%
